Screens deposited in PubChem by National Center for Advancing Translational Sciences (NCATS).
Sampled rows, rich in hits. Any-hit rate of the full collection: about 2.6%.
uPA surface inh: inhibitors of cell surface uPA generation; cell surface uPA generation assay, qHTS; Potency, µM (series often up to 38.3 µM), for inactives: at the highest dose activity change, negative = inhibition, usual class: inhibitors; 330,000 tested, 0.31% active; AID 540303; active = well fitted inhibition curve with a large enough effect; inconclusive = small, poorly fitted or top-dose-only effect; inactive = no such curve, though single readings can be large or run the other way; tested in mouse RAW 264.7 cells; note: potency is the fitted concentration of half-maximal effect; % is set by controls: 0 for no effect and ±100 for the full control effect; nearly all actives have a fitted effect of over 55% in size
TGFb inhibitor: inhibitors of TGF-b signaling. HepG2 CAGA-GFP TGF-b/SMAD3 reporter, GFP fluorescence, 18 h; TGF-beta stimulated, 500 pg/mL final. Potency, µM (top dose mostly 46.1 µM), for inactives: at the highest dose activity, negative = inhibition, actives largely listed as inhibitors. 410,000 tested, 1.2% active; note: potency is the fitted concentration of half-maximal effect; % is set by controls: 0 for no effect and ±100 for the full control effect; nearly all actives have a fitted effect of over 65% in size
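Inhibition was scored as loss of TGF-beta-induced (500 pg/mL final, 18 hours, 37 degrees C) GFP in HEPG2 cells carrying a CAGA-GFP reporter, in DMEM with 1% FBS. Well GFP was summed per cell; Activity was normalised to unstimulated and stimulated DMSO wells, then concentration-response fitting.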
ATXN2 expr inh: ATXN2 expression inhibition. HEK-293 ATXN2-luciferase reporter, luminescence, 24 h. Potency, µM (doses to about 57 µM), inactives show at the top dose activity change, negative = inhibition, actives largely listed as inhibitors. 360,000 tested, 0.72% active; note: potency is the fitted concentration of half-maximal effect; % is set by controls: 0 for no effect and ±100 for the full control effect; nearly all actives have a fitted effect of over 55% in size
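ATXN2-luciferase reporter cells (luciferase flanked by upstream and downstream ATXN2 gene portions) were treated 24 h at 37 °C with compounds at up to 57 uM. SteadyGlo luminescence gave expression; GF-AFC fluorescence gave viability.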
Giardia killer: kills Giardia lamblia. 340,000 tested, 0.15% active. activity change, % at 7.66 µM, hits read low. Giardia lamblia trophozoite viability; in the data active = activity change below about -80%; inconclusive = between about -30% and that limit;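 note: parasites exposed to compound for two days anaerobically before the ATP read; % is set by controls: 0 for no effect and ±100 for the full control effect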
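Compounds were tested on trophozoites seeded at 100 cells/well and held 48 hrs at 37 deg C anaerobically. An ATP-based luminescent kit measured the remaining live cells.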
HepG2 tox: counter-screen for TGF-b inhibitors: cytotoxicity in HepG2 cells. AID 588856. 410,000 tested, 0.76% active. HepG2 CAGA-GFP viability, ATP luminescence, 18 h. Potency, µM (titrated, usually from 46.1 µM), without a hit: at the highest dose activity change, negative = cytotoxicity, actives largely listed as cytotoxic; note: potency is the fitted concentration of half-maximal effect
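HepG2 CAGA-GFP cells (1000/well, DMEM with 1% FBS) received compound, then TGF-beta at 500 pg/mL final, and were incubated 18 hours at 37 degrees C. Viability was read by CellTiter-Glo luminescence. Media-only wells were set as complete cell-killing and DMSO as no toxicity.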
S2 tox: viability counter-screen for ATXN expression inhibitors. S2 cells (HEK-293 line with an ATXN2-luciferase reporter) viability, CellTiter-Fluor protease fluorescence, 24 h. Potency, µM (series often up to 56.7 µM), most hits filed as cytotoxic. 400,000 tested, 0.49% active; note: potency is the fitted concentration of half-maximal effect; nearly all actives have a fitted effect of over 40% in size
Starred values were filed as active, the others as inactive; i = inactive; ? = inconclusive; / = no result given; ! = repeats disagree. Unless noted, calls come from the whole dose curve; as a rule, active = well fitted curve in the direction sought with a large enough effect; inconclusive = small, poorly fitted or top-dose-only effect, or another doubt; inactive = no such curve, though single readings can be large; an effect the other way counts as inactive or inconclusive.

SMILES	uPA surface inh	TGFb inhibitor	ATXN2 expr inh	Giardia killer	HepG2 tox	S2 tox
CCc1ccc2nc3nc(C)cc(C)c3c(N)c2c1	-20%	13µM*	?	-4	-42%	/
O=C(NNC(=O)c1cccc(Cl)c1)NNC(=O)c1cccc(Cl)c1	-1%	-3%	-5%	6	-1%	i
COC(=O)c1ccccc1-c1cc(C)cc2c1OC(CNC(=O)c1cc(C)on1)C2 (stereo not drawn)	/	/	/	/	/	i
CCOC(=O)[C@]12Cc3c(cc(OC)c(OC)c3OC)[C@H]1N(Cc1ccccc1)C(=O)c1cc(F)c(F)cc12	/	/	-16%	/	/	?
O=C(C[n+]1c2ccccc2cc2ccccc21)c1ccc(F)cc1	/	-2%	/	/	-28%	/
C=CC[C@@H](CC(=O)N(CCO)Cc1ccccc1)C(=O)N[C@H](COC(=O)[C@@H](CC=C)Cc1ccc(F)cc1)c1ccccc1	-13%	?	?	2	-26%	22µM*
COCCN1C(=O)N[C@@H](c2ccccc2)[C@H](C(C)=O)[C@H]1C	5%	2%	0%	35	17%	i
CC1=CC(C)(C)Nc2ccc(OC(=O)C(C)N3C(=O)c4ccccc4C3=O)cc21 (stereo not drawn)	4%	18µM*	?	3	-99%	/
Cc1ccc(S(=O)(=O)N(C(=O)c2ccncc2)c2ccc(OC(=O)c3ccncc3)c3ccccc23)cc1	-21%	0%	19µM*	-7	-22%	?
Cc1oc(-c2ccc(Cl)cc2)nc1CN1CCC(C(=O)NCCCN2CCCC2=O)CC1	-3%	-6%	-9%	-1	-29%	i
COc1ccc(NC(=O)CCS(=O)(=O)c2nc(-c3ccc4c(c3)OCO4)cc(C(F)(F)F)n2)cc1OC	/	-8%	?	/	-21%	?
CSc1nc(NCC(C)O)c2c3c(sc2n1)CN(C)CC3 (stereo not drawn)	-6%	-4%	/	6	-15%	i
Cc1ccccc1[C@@H](NC(=O)OC(C)(C)C)C(=O)OC(C)(C)C	-7%	-1%	10%	-12	0%	i
OCC1CCCN(c2nc3cc4c(cc3cc2CNCc2cccc(C(F)(F)F)c2)OCO4)C1 (stereo not drawn)	/	/	/	/	/	i
COc1cc(/C=C2\CC/C(=C\c3cc(OC)c(OC)c(OC)c3)C2=O)cc(OC)c1OC	8%	?	-33%	22	8%	i
Cc1occc(=O)c1OC(=O)Nc1ccc(Cl)c(Cl)c1	-3%	10µM*	-5%	-3	-66%	?
COc1ccc2c(c1)C(c1ccccc1)NC(=O)C2 (stereo not drawn)	-12%	-15%	0%	2	11µM*	i
CCCCCCCCC(=O)N/N=C(\C)c1ccc(O)cc1O	-5%	?	18µM*	-7	-23%	?
CN(C)S(=O)(=O)c1cccc(NC(=O)c2ccc(COc3ccccc3)cc2)c1	-8%	-21%	?	8	-33%	13µM*
Cc1cccc(C(=O)NCc2nc(-c3ccccc3NC(=O)C3CCCO3)oc2C)c1 (stereo not drawn)	/	/	/	/	/	i
Nc1c(N(CCC2=CCCCC2)C(=O)CCCOc2ccccc2)c(=O)[nH]c(=O)n1Cc1ccccc1	-3%	-11%	8%	11	3%	?
COc1cc(SC)ccc1C(=O)Nc1nc2ccccc2[nH]1	-17%	18%	0.32µM*	-99*	10µM*	i
O=C(CCl)Nc1cc(S(=O)(=O)N2CCCCCC2)ccc1Cl	-8%	3%	?	-5	-14%	18µM*
COc1ccc(-n2c(C)c([N+](=O)[O-])c3ccc(O)cc32)cc1	/	/	37%	/	/	/
CC(C)C(C)C=CC(C)C1CCC2C3=CC=C4CC(O)CCC4(C)C3CCC21C (stereo not drawn)	/	/	4%	/	/	/
SMILES	uPA surface inh	TGFb inhibitor	ATXN2 expr inh	Giardia killer	HepG2 tox	S2 tox
COc1ccc(C(NC(=O)C2CCN(CCCOc3ccccc3)CC2)c2ccccn2)cc1 (stereo not drawn)	/	11%	-3%	/	-10%	i
Cc1ccc2c(c1)COc1c3ccc(C(=O)NCCO)cc3nn1-2	?	?	32%	-12	-4%	i
CC1CN(CC(O)COC(c2ccc(Cl)cc2)c2ccc(Cl)cc2)CC(C)O1 (stereo not drawn)	-5%	?	?	-4	16µM*	?
OC[C@H]1O[C@@H](n2cnc3c2NC=NC[C@H]3O)C[C@@H]1O	/	/	/	/	/	i
Cc1ccc(C(=O)Nc2ccc3c(c2)OCCO3)c(Cl)c1	?	1%	/	-83*	-24%	i
COc1ccc(C2/C=C\CN(C(=O)c3ccccc3)C(Cc3ccccc3)C(=O)N2Cc2ccc(F)cc2)cc1 (stereo not drawn)	/	?	/	-8	-32%	/
NC[C@H]1O[C@H](O[C@H]2[C@@H](O)[C@@H](O[C@H]3O[C@H](CO)[C@@H](O)[C@H](N)[C@@H]3O)[C@H](N)C[C@@H]2N)[C@H](N)C[C@H]1O	/	/	-11%	/	/	/
CCC(CC)COC(=O)C(C#N)c1nc2ccccc2nc1N1CCN(CC)CC1 (stereo not drawn)	/	?	?	-13	-112%	28µM*
CCc1ccc(NS(=O)(=O)c2ccc3[nH]c4c(c3c2)CCCCCC4)cc1	/	?	11%	/	-100%	?
CCOC(=O)c1ccc(NC(=O)Nc2c[nH]c(=O)[nH]c2=O)cc1	/	12%	4%	/	3.2µM*	i
O=C(CCS(=O)(=O)c1ccccc1)N(CCCN1CCOCC1)c1nc2ccc(F)cc2s1	?	?	?	-1	13µM*	/
NC(Cc1ccc(Cl)cc1)c1csc(NC(=O)Nc2ccccc2-c2ccccc2)n1 (stereo not drawn)	/	?	?	/	-101%	i
CCN1CCC(O)(/C=C/c2ccc(C(C)C)cc2)C(C(=O)/C=C/c2ccc(C(C)C)cc2)C1 (stereo not drawn)	-9%	8.9µM*	?	-11	13µM*	/
CC(=O)Nc1ccc(NC(=O)c2nc(S(=O)(=O)Cc3ccc(F)cc3)ncc2Cl)cc1	/	2.8µM*	/	/	4µM*	/
COc1ccc(-c2cnc3c(NC=O)cc(-c4ccccc4OC)cn23)cc1OC	/	?	18µM*	/	-28%	i
Cc1ccccc1OCC(=O)Nc1cccc(C(=O)O)c1	-6%	15%	0.17µM*	-14	4%	i
O=C(Nc1ccc(N2CCN(C(=O)c3ccco3)CC2)c(Cl)c1)c1c(F)c(F)c(F)c(F)c1F	-12%	?	28µM*	-3	-20%	?
COc1cc(OC)c2c(-c3cccc(-c4cccc(C)c4)c3)cc(=O)oc2c1	3.2µM*	?	-19%	7	-24%	i
O=C1C(=O)c2c(C(=O)c3ccccc3)coc2-c2ccccc21	-14%	8.9µM*	?	-5	13µM*	/
Cc1nc2sc(C#N)c(N)c2c2c1CCCC2	0%	?	16%	-1	1%	i
Cc1ccc(NC2=CC(=O)C(=O)c3ccccc32)cc1	/	2.8µM*	-28%	-3	5µM*	?
COc1cc(-c2cc(C)c3cccc(OC)c3n2)cc2c1OCCN(C(=O)CCn1nc(C)cc1C)C2	/	/	/	/	/	i
Cc1cn([C@H]2C[C@H](F)[C@@H](CO)O2)c(=O)[nH]c1=O	/	/	-3%	/	/	i
CCN1CCN(c2nc(Nc3cccc(OC)c3)nc(N)c2[N+](=O)[O-])CC1	?	-3%	/	20	-10%	i
